Each structure is given as a SMILES string. Results filed as inconclusive are left out. Values without a mark were called inactive. Calls of active or inactive are those of the source. Calls come from the whole dose curve; as a rule, active = well fitted curve in the direction sought with a large enough effect; inconclusive = small, poorly fitted or top-dose-only effect, or another doubt; inactive = no such curve, though single readings can be large or run the other way.

The experiment can be described thus: qHTS Assay for Compounds Blocking the Interaction Between CBF-beta and RUNX1 for the Treatment of Acute Myeloid Leukemia: SAR for Probe with Orthogonal Assay. Conditions: ME-1 cells viability, ATPlite luminescence, 48 h; series mostly up to 82.4 µM; activity change, negative = inhibition: at the top concentration. An excerpt: NIH Chemical Genomics Center [NCGC] NIH Molecular Libraries Probe Production centers Network [MLPCN] MLPCN Grant: X01MH083259-01 Assay Submitter (PI): Paul Liu NCGC Assay Overview: Core Binding Factor (CBF) abnormalities are associated with 20-25% of all acute myeloid leukemias (AML), of which 5-10% are further sub classified as acute myelomonocytic leukemia with eosinophilia, also known as M4Eo in the FAB classification scheme. This subtype of leukemia is usually associated with chromosome 16 inversion (p13:q22). Chromosome 16 inversion results in formation of the fusion oncogene CBFB-MYH11, which encodes the fusion protein CBF-beta-SMMHC. […] It has been hypothesized that the interference of CBF-beta and RUNX1 binding could have therapeutic implications for patients with CBF mediated leukemias. We developed a CBF-beta and RUNX1 binding assay in AlphaScreenTM format and optimized it for high throughput screening to search for inhibitors. The goal of this project is to screen MLPCN's compound collection (MLSMR) for identifying the inhibitors of the interaction between CBF-beta and RUNX1 proteins as research probes. If these probes work well in the animal models, the ultimate goal of this project is to development a new drug treatment for this disease. This assay can not be used to assess how apparent inhibitors interfere with protein binding, and whether inhibitors specifically bind to either protein. Disruption of this protein-protein interaction, through any mechanism, is the intended target activity. The present data set was run to confirm the activity of hits from the primary screen using an orthogonal assay technology for measuring protein-protein interaction disruption.
NCGC Assay protocol: ME-1 suspension cells were grown in T225 flasks to 80% density under a standard cell culture condition (ATCC) using Dulbecco's Modified Eagle Medium (DMEM) + 10% fetal bovine serum, harvested in OPTI-MEM (phenol free) + 10% FBS. Seeded at 500 cells/well in 5uL medium into 1536-well white solid-bottom plates using Multidrop Combi dispenser, and incubated the plates at 37 C with 5% CO2 and 95% humidity for 2 hours prior to pinning compound. Subsequently, 23 nL/well compound solutions or DMSO controls were dispensed to the assay plates via a pintool workstation. Plates were then transferred to 37 C with 5% CO2 and 95% humidity for 48 hours, and then ATP content was measured following the addition of 4uL/well of ATPlite reagent and a 20 min incubation on a ViewLux plate reader. Keywords: MLSMR, MLPCN, NIH Roadmap, qHTS, NCGC, Core binding factor, CBF, CBF-beta, Acute myeloid leukemia
In general terms: Quantitative high-throughput screening tests each substance at several concentrations.
For the compound `NCCCCC(=O)Nc1ccc(Cl)cc1C(=O)c1ccc[nH]1`, the “activity change, negative = inhibition” value was -42.2%. On to `C[C@H](N)C(=O)Nc1ccc(Cl)cc1C(=O)c1ccc[nH]1`, for which the “activity change, negative = inhibition” value was -17.6%.

Turning to `Nc1ccc(Cl)cc1C(=O)c1ccc[nH]1`, the “activity change, negative = inhibition” value is 1.45%.

On to `CNCC(=O)Nc1ccc(Cl)cc1C(=O)c1ccc[nH]1`, for which the “activity change, negative = inhibition” value was -4.39%. Regarding `N[C@@H](CO)C(=O)Nc1ccc(Cl)cc1C(=O)c1ccc[nH]1`, the “activity change, negative = inhibition” value was -12.7%. For the compound `N[C@@H](Cc1ccccc1)C(=O)Nc1ccc(Cl)cc1C(=O)c1ccc[nH]1`, the “activity change, negative = inhibition” value is 3.46%.

As to `N[C@H](C(=O)Nc1ccc(Cl)cc1C(=O)c1ccc[nH]1)c1ccccc1`, the “activity change, negative = inhibition” value is -6.2%. For the compound `CCc1sc(N)nc1-c1ccc(OC)cc1`, the “activity change, negative = inhibition” value is 6.57% [at 41 µM]. With `NCC(=O)Nc1ccc(Cl)cc1C(=O)c1ccc[nH]1`, the result was inactive. For `N[C@@H](CCC(=O)O)C(=O)Nc1ccc(Cl)cc1C(=O)c1ccc[nH]1`, the “activity change, negative = inhibition” value is -16.9%.

For the compound `CC(C)[C@H](N)C(=O)Nc1ccc(Cl)cc1C(=O)c1ccc[nH]1`, the “activity change, negative = inhibition” value was -7.1%. Take `CCC(=O)Nc1ccc(Cl)cc1C(=O)c1ccc[nH]1`: the “activity change, negative = inhibition” value was 1.35%. Consider `CC(=O)Nc1ccc(Cl)cc1C(=O)c1ccc[nH]1`, for which the “activity change, negative = inhibition” value was -5.24%. For `CNCc1nc(-c2ccc[nH]2)c2cc(Cl)ccc2n1`, the “activity change, negative = inhibition” value is 28%. Turning to `CN(C)CC(=O)Nc1ccc(Cl)cc1C(=O)c1ccc[nH]1`, the “activity change, negative = inhibition” value was -14.1%. Same read-out and setting: to `NC(N)=NCCC[C@H](N)C(=O)Nc1ccc(Cl)cc1C(=O)c1ccc[nH]1` belongs 7.87%; to `C[C@@H](N)C(=O)Nc1ccc(Cl)cc1C(=O)c1ccc[nH]1`, 6.1%. As to `NC(=O)C[C@H](N)C(=O)Nc1ccc(Cl)cc1C(=O)c1ccc[nH]1`, the “activity change, negative = inhibition” value is -25.5%. As for `CC(C)(N)C(=O)Nc1ccc(Cl)cc1C(=O)c1ccc[nH]1`, the “activity change, negative = inhibition” value was 0.648%.

Take `NCCCC[C@H](N)C(=O)Nc1ccc(Cl)cc1C(=O)c1ccc[nH]1`: the “activity change, negative = inhibition” value was -3.67%. Turning to `N[C@H](Cc1ccccc1)C(=O)Nc1ccc(Cl)cc1C(=O)c1ccc[nH]1`, the “activity change, negative = inhibition” value is -12.2%. On the same count and under the same terms, the same measure for `N[C@@H](CC(=O)O)C(=O)Nc1ccc(Cl)cc1C(=O)c1ccc[nH]1`: -15%; for `NCCC(=O)Nc1ccc(Cl)cc1C(=O)c1ccc[nH]1`: 3.25%; for `NCCCC(=O)Nc1ccc(Cl)cc1C(=O)c1ccc[nH]1`: -11%. Still for that read-out and setting: the same measure for `O=C(c1ccc[nH]1)c1cc(Cl)ccc1NC(=O)[C@@H]1CCCN1`: 21.2%.

The values above are taken from PubChem BioAssay AID504378 (National Center for Advancing Translational Sciences (NCATS), 2011).
